# Screens from PubChem BioAssay.
# PKA-R2B activ = activates the human PKA-R2B holoenzyme complex; P22694+P31323; PKA-R2B holoenzyme dissociation, Cy5-IP20 fluorescence polarization; R2B truncated from residue 108, S112A mutant; 0% DMSO only, 100% 113 µM cGMP; activation, % at 11.4 µM; actives 0.079% (n = 340,000); AID 504700;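 active means activation above a cutoff set at the mean over all compounds plus 3 SD, cut at about 18% in these data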;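 further: higher means more holoenzyme dissociation and a rise in polarization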
# IDE inh = cellular human IDE inhibition. P14735. inhibition, % at 5.59 µM. HEK cells, FAbetaB cleavage, fluorescence polarization. actives 0.41% (n = 320,000). AID 434962;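 active means percent inhibition above the average of all tested compounds plus 3 SD, set per screening campaign, cut at about 16% in these data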;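 further: IDE supplied by intact live HEK cells; FP after avidin binding of uncleaved biotin substrate so inhibition keeps polarization high; 0% = DMSO wells and 100% = 60 µM reference IDE inhibitor Ii1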
# eLon inh = inhibitors of E. coli Lon protease | purified E. coli Lon protease, fluorescence polarization | actives 0.42% (n = 360,000) | inhibition, % at 7.94 µM; in the data active means inhibition above about 13%, passing the limit was not always enough;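 further: 0% = enzyme with probe and DMSO and 100% = no enzyme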
# PKA-R1A act = activators of PKA-R1A complex | P00514+P68181 | PKA-R1A dissociation, Cy5-IP20 fluorescence polarization; scaled: DMSO 0%, 113 µM cGMP 100% | activation, % at 11.4 µM | actives 0.083% (n = 340,000) | AID 504707;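 active means percent activation above the mean of all tested compounds plus 3 SD, cut at about 19% in these data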;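 further: higher means more PKAc released from R1A so a rise in polarization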
# Rin1 Abl inh = inhibitors of human Rin1-Abl protein interaction; inhibition, % at 7.35 µM; TR-FRET Rin1/Abl binding, biochemical; P00519+Q13671; actives 0.4% (n = 360,000); AID 588664; in the data active means inhibition above about 5%, passing the limit was not always enough
# IDE cell activ = boosts human insulin-degrading enzyme activity in HEK cells; FAbeta-B cleavage, fluorescence polarization; 0% vehicle, 100% cell-free pure enzyme wells; activation, % at 5.96 µM; actives 0.073% (n = 340,000); AID 493087;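 active means activation above the mean of all tested compounds plus 3 SD, set per screening campaign, cut at about 17% in these data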
# E coli Lon conf = confirmation of E. coli Lon protease inhibitors. shares compounds with eLon inh. purified E. coli Lon, fluorescence polarization. inhibition, % at 7.94 µM. actives 31% (n = 1,400). AID 602230; in the data active means inhibition above about 16%;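 further: 0% = enzyme with probe and DMSO and 100% = no enzyme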
# * = called active by the depositor; · = no result given. Shown are actives, neighbours in structure and some others; about 1.3% of the full set was active somewhere.
SMILES,PKA-R2B activ,IDE inh,eLon inh,PKA-R1A act,Rin1 Abl inh,IDE cell activ,E coli Lon conf
CCNC(=O)NC(=O)C(C)OC(=O)CCCc1nc2ccccc2s1 (stereo unspecified),-8,0,-1,-1,1,3,·
c1ccc(-c2csc3ncn4cnnc4c23)cc1,11,-1,-12,5,-4,2,·
CCC1(c2ccccc2)NC(=O)N(CC(=O)Nc2ccc(OC)nc2)C1=O (stereo unspecified),2,-6,112*,-5,-2,2,105*
CC(NC(=O)C1CC=CCC1C(=O)O)C1CC2CCC1C2 (stereo unspecified),0,-2,3,-15,-1,6,·
O=S(=O)(c1ccc(Cl)cc1)N1CCc2ccccc21,-8,3,-4,10,-1,2,·
Cc1ccc(CNC(=O)COC(=O)CCCOc2ccc(Cl)cc2Cl)cc1,-5,0,-3,-9,0,-2,·
CCOc1ccccc1CNCCO,-4,1,-2,0,2,11,·
Cc1ccc(NC2=CC(=O)CC(C)(C)C2)c(N)c1,-1,1,79*,-2,-1,4,-13
Cc1ccc(NC(=O)NCc2ccncc2)cc1Cl,-5,3,-4,-11,5,-1,·
COc1ccc(C2=CC(c3ccc(F)cc3)n3nnnc3N2)cc1 (stereo unspecified),-2,10,38*,-12,0,-2,-13
Cc1cc2cc(CNC(=O)Nc3ccc(Cl)c(Cl)c3)ccc2n1C,6,1,23*,4,-3,-1,13
Cc1ccc2c(c1)c(C)c(C)n2CC(O)Cn1nc(C)c(Br)c1C (stereo unspecified),-13,-3,15*,-3,-6,5,23*
Cc1n[nH]c(=O)nc1NC(C)c1ccccc1 (stereo unspecified),3,2,-10,2,0,-4,·
O=C(Cn1cnnn1)NCCc1ccc(Cl)cc1Cl,5,-5,14,-3,1,-2,·
O=c1[nH]c2cc3ccccc3cc2nc1C(F)(F)F,3,14,26*,1,-6,-23,37*
O=C(c1ccc(Br)o1)N1CCN(C23CC4CC(CC(C4)C2)C3)CC1,-5,-2,29*,-3,3,4,-2
O=C(CCN1C(=O)S/C(=C\c2ccccc2)C1=O)Nc1ccc(O)cc1C(=O)O,1,2,19*,0,5,1,5
N#Cc1ccc(S(=O)(=O)NC2CC2)cc1,-3,1,20*,-17,1,5,42*
C#CCOCCOCCOCCNc1nc(N2CCN(C(=O)CCCCCCCCCCNC(=O)[C@@H](CCC(=O)O)n3cc(CCCCCN)nn3)CC2)nc(N2CCN(C(=O)CCCCCCCCCCNC(=O)[C@@H](CCC(=O)O)n3cc(CCCCCN)nn3)CC2)n1,0,-1,-9,-6,5,1,·
O=C(NCc1ccccc1)c1ccc(-c2ccccc2C(F)(F)F)o1,-10,3,-6,-4,2,-4,·
COc1cc2oc(=O)cc(CN3CCN(C(C)=O)CC3)c2cc1Cl,·,·,31*,·,-3,·,24*
O=C(NCCc1ccccc1)C1CCN(S(=O)(=O)N2CCCCCC2)CC1,-2,6,35*,-6,1,0,19*
CCCC(=O)NC(=S)Nc1cccc(-c2nc3ncccc3o2)c1,-11,2,-5,-6,2,2,·
Cc1cccc(-c2noc(CN(C)C(=O)c3ccco3)n2)c1,-4,2,4,-7,-1,2,·
Nc1cc(=O)[nH]c(SCC(=O)Nc2ccc(S(=O)(=O)N3CCCCC3)cc2)n1,-10,-1,-4,-2,6,8,·
COc1ccc(C2(c3ccc(OC(C)=O)cc3OC(C)=O)CC(c3ccccc3)NC(=S)N2)cc1 (stereo unspecified),-2,-4,21*,1,2,-6,12
